High-throughput results from PubChem BioAssay.
HCMV antiviral: qHTS Assay for inhibitors of the human cytomegalovirus (HCMV). HFF cells, HCMV-luciferase reporter, 72 h; active compounds read low. activity change, negative = inhibition, % at 57.5 µM. hit rate 4.5% among 410,000. AID 1259415, 2018; in the data active = activity change below about -60%; inconclusive = no clear call, values can overlap the other calls; inactive = above about -39%
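Compounds were evaluated in HFFs infected with an HCMV luciferase reporter virus (MOI 1 PFU/cell). Luciferase in lysates collected 72 h post infection served as the replication measure.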
HCV inhibitor: qHTS Assay for Inhibitors of Hepatitis C Virus (HCV); Huh7.5.1 HCVcc-Cre infection, luciferase reporter, 44 h; Potency, µM (highest dose often 41.8 µM), for the others: at the highest dose activity change, negative = inhibition, hits mostly inhibitors; hit rate 3.4% among 340,000; note: potency is the fitted concentration of half-maximal effect
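Reporter virus HCVcc-Cre (~0.5 moi) infects cells exposed to compound; seeding density 1,000 cells/well with 4 h settling beforehand. Luminescence, 15 sec read, taken 44 h post-infection following a 15 min RT substrate incubation.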
Pf growth 48h: Primary qHTS for delayed death inhibitors of the malarial parasite plastid, 48 hour incubation | P. falciparum luciferase growth in erythrocytes, 48 h | Potency, µM (doses to about 28.7 µM), inactives show at the top dose activity change, negative = inhibition, hits mostly inhibitors | hit rate 5.9% among 310,000 | AID 504832, 2011; note: potency is the fitted concentration of half-maximal effect
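Cell-based growth assay: transgenic P. falciparum expressing firefly luciferase, cultured in red cells within RPMI 1640 containing 0.5% w/v Albumax, 24 mM bicarbonate and gentamycin. A drop in luciferase activity indicates inhibition.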
Pf growth 96h: Primary qHTS for delayed death inhibitors of the malarial parasite plastid, 96 hour incubation | P. falciparum luciferase reporter growth, 96 h | AID 504834, 2011 | Potency, µM (doses to about 28.7 µM), for the others: at the top dose activity change, negative = inhibition, most hits filed as inhibitors | hit rate 6.9% among 320,000; note: potency is the fitted concentration of half-maximal effect
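96 h incubation, 37 C, 5% CO2, of luciferase-reporter P. falciparum-infected RBCs (2% hematocrit, 0.05% parasitemia final) with test compounds; endpoint luminescence.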
The depositor's hits bear a star; u = inconclusive; x = no result shown; [ ] = another dose, or the depositor's remark. A selection: hits, their analogues and other compounds. The true share with any hit is near 13%. Unless noted, calls come from the whole dose curve; as a rule, active = well fitted inhibition curve with a large enough effect; inconclusive = small, poorly fitted or top-dose-only effect, or another doubt; inactive = no such curve, though single readings can be large or run the other way. % is set by controls: 0 for no effect and ±100 for the full control effect.

SMILES | HCMV antiviral | HCV inhibitor | Pf growth 48h | Pf growth 96h
Cc1cccc(OCC(=O)Nc2ccc(C(=O)NCc3cccnc3)cc2)c1 | x | x | -11% | 5%
CCc1nc(N=C(N)N)nc2ccccc12 | -82* | x | 3.3µM* | 7%
C#CCOCCOCCOCCNc1nc(N2CCN(C(=O)Cn3cc(CCCN=C(N)N)nn3)CC2)nc(N2CCN(C(=O)[C@H](CCCCN)n3cc(CCC(=O)O)nn3)CC2)n1 | 8 | 12% | -25% | u
Cc1cccc(C)c1NC(=O)C1(C)CN(S(C)(=O)=O)CC(=O)N1CCCn1ccnc1 (centres undefined) | 62 | x | x | x
C[N+](C)(C)CC1CCCc2ccccc2C1=O (centres undefined) | u | 11µM* | x | x
O=C(CCCCn1c(=O)c2ccccc2n(Cc2ccccc2Cl)c1=O)NCCc1ccccc1 | 4 | x | x | x
CC(=O)OCC(=O)[C@@]1(O)CCC2C3C[C@H](C)C4=CC(=O)C=CC4(C)C3C(O)CC21C (some centres undefined) | x | x | -12% | -24%
Cn1c(=O)c2c(nc(N3CCCCCC3)n2Cc2cccc3ccccc23)n(C)c1=O | u | u | u | 0%
CCCCN(CCCC)CCNC(=O)Cn1nc(C)n2c(cc3sccc32)c1=O | -6 | x | x | x
CC(C)(C)C1CCC(C(=O)Nc2ccccc2N2CCOCC2)CC1 (centres undefined) | -22 | 30% | 9.3µM* | u
CNc1ncnc2c1ncn2[C@H]1CN(Cc2cccnc2)C[C@@H](CO)O1 | 2 | x | x | x
COCCn1c(-c2ccc(Cl)cc2)nc2c(c(=O)c3ccccc3n2C)c1=O | u | 0% | u | 8.3µM*
O=C1c2cccc(NCCNCCO)c2C(=O)c2cccc(NCCNCCO)c21 | -99* | u | x | x
CCc1cccc(CC)c1NC(=S)NCCc1ccc(O)c(O)c1 | -14 | -21% | u | u
CN(C)c1cccc(C(=O)OCc2cc(=O)oc3cc(O)ccc23)c1 | 8 | u | 12µM* | x
COc1ccc(C(=O)Nc2oc(-c3ccccc3)c(-c3ccccc3)c2C#N)cc1 | u | 10µM* | -7% | 7%
O=C(/C=C/c1ccc(Cl)cc1)Nc1nc(-c2cccs2)ns1 | -16 | x | x | x
CN1CCN(c2nc3c(c(=O)n(C)c(=O)n3C)n2Cc2cccc3ccccc23)CC1 | -28 | 5% | 10µM* | x
CCSc1nnc(NC(=O)c2cccc(S(=O)(=O)N(C)c3ccccc3)c2)s1 | 49 | 5% | -19% | -19%
Cc1cc(Cl)c(S(=O)(=O)Nc2ccc3c(c2)OCCO3)cc1OCC(=O)NC1CCCCC1 | -70* | -19% | x | u
CC(C)Cn1c(=O)c2sccc2n2c(CCCC(=O)N3CCN(c4ccc(F)cc4)CC3)nnc12 | -3 | x | x | x
COc1cc(-c2nc3ccc(Cl)cn3c2Nc2ccc3c(c2)OCO3)ccc1O | -24 | x | x | x
COc1ccc(Cn2c(SCc3ccc(C(=O)NC4CCCCC4)cc3)nc3cccnc32)cc1 | 2 | x | x | x
COc1ccc(CCNC(=O)c2ccc3c(c2)N(Cc2cccc(Cl)c2)C(=O)CS3)cc1OC | -61* | x | x | x
Oc1ccc(N=Nc2ccc(Br)cc2)c(O)c1 | 13 | -15% | u | 1.9µM*
SMILES | HCMV antiviral | HCV inhibitor | Pf growth 48h | Pf growth 96h
COc1cc(C(=O)Nc2ccc3c(c2)CCN3C(C)=O)cc(OC)c1OC | -74* | -29% | -17%[5.75 µM] | 4%
COc1ccc(C2(c3ccc(OC)cc3)NC(=O)N(CC(=O)NC3(C#N)CCCC3)C2=O)cc1 | -16 | -12% | u | u
COc1ccc(OC)c(NC(=O)CSc2n[nH]c(-c3ccccc3Cl)n2)c1 | -10 | x | x | x
COc1cc(OC)cc(C(=O)NCC(C)NC(=O)c2cc(OC)cc(OC)c2)c1 (centres undefined) | 14 | -20% | x | x
CSc1cc(-c2ccncc2)nc(-c2ccc(Cl)cc2)c1 | x | u | x | 15µM*
COc1ccc(CCn2c(C3CCCCC3)nc3c(c(=O)c4ccccc4n3C)c2=O)cc1 | -14 | 3.5µM* | u | u
Cc1ccccc1CNC(=O)Nc1ccc2c(c1)N(C)C(=O)c1ccccc1S2 | -97* | x | x | x
CCn1c(C(=O)N2CCCC(C(=O)NCCCc3ccccc3)C2)cc2sccc21 (centres undefined) | -70* | u | u | u
CCOc1ccc(CCNC(=O)C2CCN(S(=O)(=O)N3CC(C)CC(C)C3)CC2)cc1OCC (centres undefined) | u | -17% | -19% | -12%
Cc1ccc(Cl)cc1N1CCN(C(=O)CCSCc2ccccc2F)CC1 | -6 | x | x | x
COCC(C)NC(=O)C1=CC(c2ccc3c(c2)OCO3)=NS(=O)(=O)N1C (centres undefined) | 10 | x | x | x
O=C(CCCc1ccccc1)Nc1ccc(S(=O)(=O)N2CCOCC2)cc1 | -36 | -8% | u | 10µM*
COc1ccc(C(=O)Oc2cccc(Nc3ncnc4ccccc34)c2)cc1OC | -18 | u | 12% | 2.3µM*
Cc1cc(-c2csc(N)n2)c(C)n1Cc1ccco1 | -30 | u | -3% | u
CN1C[C@@H]2C(c3ccccc3)C3(c4ccccc4)CC2(C3)[C@H]1c1ccccc1 (some centres undefined) | 43 | -7% | u | u
CC(C)c1ccc(/C=C2\SC(=S)N(CCC(=O)NCCCn3ccnc3)C2=O)cc1 | -97* | u | u | u
COc1cccc(NC(=O)Cn2c(=O)n(CCc3cccc(C)c3)c(=O)c3ccccc32)c1 | -1 | x | x | x
Cc1c(NS(=O)(=O)c2ccc(Cl)c(C(=O)OCC(=O)NCc3ccco3)c2)c(=O)n(-c2ccccc2)n1C | 14 | -2% | 0% | 86%
CN(CC(=O)Nc1ccc(Cl)cc1F)S(=O)(=O)c1ccc2c(c1)n(C)c(=O)c(=O)n2C | -6 | x | x | x
CCN(Cc1ccccc1)c1ncnc2c1nnn2C | 2 | x | x | x
COc1ccc(Br)cc1CNC(=O)c1ccc(-n2c(C)cc3c2CCC(C)C3)cc1 (centres undefined) | -24 | x | x | x
O=C(Nc1ccc(F)cc1)Nc1ccc(S(=O)(=O)N2CCCC2)cc1 | -32 | -4% | 13µM* | 7.4µM*
CCCc1cc(=O)oc2c3c(cc(OCC(=O)NCCN4CCOCC4)c12)OC(C)(C)CC3 | -18 | u | u | 9.3µM*
COc1ccc(NC(=S)NC(NC(=O)c2cccc(C)c2)C(Cl)(Cl)Cl)c([N+](=O)[O-])c1 (centres undefined) | -11 | u | 3.3µM* | -19%
